Assay results: PubChem BioAssay (NCATS)
Records with an inconclusive call do not appear. Unmarked numbers belong to inactive results. Active and inactive are the calls of the source. Calls follow the shape of the dose curve; as a rule, active = well fitted cell-killing curve with a large enough effect; inconclusive = small, poorly fitted or top-dose-only effect, or effect the other way; inactive = flat fitted curve, though single readings scatter.

assay: MultiTox-Fluor Cytotoxicity Assay - LYMP1-001 - Dead Cells (AID 946); settings: LYMP1-001 lymphoblastoid cells, dead-cell protease fluorescence; series mostly up to 92.2 µM; cytotoxicity (dead cells): at the top concentration;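 as to cytotoxicity (dead cells): 0% = DMSO and 100% = tetraoctylammonium bromide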
Text: NIH Chemical Genomics Center [NCGC]
NIH Molecular Libraries Screening Centers Network [MLSCN]
National Institutes of Environmental Health Sciences [NIEHS]
National Toxicology Program [NTP]
We have developed a 1536-well cell-based assay for quantitative high throughput screening (qHTS) against a number of cell lines to determine in vitro cytotoxicity of small molecules. This particular assay uses a human lymphoblastoid cell line (LYMP1-001) purchased from Coriell Institute for Medical Research.
NCGC Assay Protocol Summary:
The MultiTox-Fluor Cytotoxicity Assay (Promega) is a homogeneous method to simultaneously measure the relative number of live and dead cells in culture by detecting changes in cell membrane integrity. There are two fluorogenic peptide substrates in the assay reagent. Viable cells are determined when the cell-permeant substrate (GF-AFC) enters the cell and is cleaved by protease from live cells resulting in liberated fluorophore. This live-cell protease activity restricted to viable cells is proportional to cell number. The dead cells are determined by using fluorogenic cell-impermeant peptide substrate (bis-AAF-R110) which cleaved by dead cell proteases leaking from damaged cell membrane.
Using the MultiTox-Fluor Cytotoxicity Assay, the relative number of dead cells was measured in the lymphoblastoid cell line with complete culture medium following compound treatment for 16 hours. The assay was performed in opaque black Kalypsys 1536-well plates. In the screen, tetraoctylammonium bromide was used as positive control. Library compounds were measured for their ability to cause acute toxicity in the cell line, as reflected by an increase in dead cell protease activity, in a concentration-dependent manner. Data were normalized to the controls for basal activity (DMSO only) and 100% stimulation (15 uM tetraoctylammonium bromide). AC50 values were determined from concentration-response data modeled with the standard Hill equation.
qHTS protocol for MultiTox-Fluor Cytotoxicity assay
[Step] [Parameter] [Value] [Description]
1. Reagent; 5 uL; 2500 lymphoblastoid cells/well
2. Time; 5 hr; 37 C incubation
4. Controls; 23 nL; Tetraoctylammonium bromide 6.4pM to 92 uM
5. Time; 16 hr; 37 C incubation
6. Reagent; 5 uL; MuliTox-Fluor Assay reagent
7. Time; 60 min; Room Temperature
8. Detection; dead-cell fluorescence (Ex/Em=485/520); EnVision plate reader
Keywords: cytotoxicity, lymphoblastoid cell line, fluorescence, NTPHTS, NTPHTS_NCGC, NIEHS, EPA, DSSTox, MLSMR, MLSCN, NIH Roadmap, qHTS, NCGC
Potency is read from the fitted curve at half-maximal effect.

Row | Structure (SMILES) | cytotoxicity (dead cells) [%] | Potency
1 | Brc1cc(Br)c(Oc2cc(Br)c(Br)cc2Br)cc1Br | -3.18 | 
2 | CC(=O)OC1CC(C)OC(C)O1 (stereo not given) | -15.4 | 
3 | Cc1c(N)cccc1Cl | -8.7 | 
4 | C[Si](C)(C)Cl | -8.78 | 
5 | Oc1cc(Cl)cc(Cl)c1Cl | 28.1 | 
6 | CCCC(=O)OC(=O)CCC | 9.69 | 
7 | CCCCCCCC/C=C\CCCCCCCC(=O)N(CCO)CCO | 21.9 | 
8 | O=C(OCC1CO1)C1CCCCC1C(=O)OCC1CO1 (stereo not given) | 29.2 | 
9 | O=[N+]([O-])c1cc(N(CCO)CCO)ccc1NCCO | 2.74 | 
10 | C=C(C#N)C(=O)OCC | 8.22 | 
11 | O=[N+]([O-])c1ccc(F)cc1F | 8.35 | 
12 | Nc1ccc(-c2ccc(N)c(O)c2)cc1O | -16.4 | 
13 | N=C1C=CC(=C(c2ccc(N)cc2)c2ccc(N)cc2)C=C1 | 27.6 | 
14 | CCc1ccc(C(c2ccc(CC)cc2)C(Cl)Cl)cc1 | -2.61 | 
15 | O=C(O)c1cc(N=Nc2ccc([N+](=O)[O-])cc2)ccc1O | 9.49 | 
16 | c1ccncc1 | 2.05 | 
17 | C/C=C/C=C/C=O | 12 | 
18 | CCCCC(CC)COP(=O)(OCC(CC)CCCC)OCC(CC)CCCC (stereo not given) | 12.8 | 
19 | O=CC(=O)c1ccccc1 | 3.91 | 
20 | Cc1ccc(O)c(N)c1 | 4.58 | 

Row | Structure (SMILES) | cytotoxicity (dead cells) [%] | Potency
21 | CC(=O)c1ccc(Cl)c(Cl)c1Cl | -7.54 | 
22 | O=[N+]([O-])c1ccccc1Nc1ccccc1 | -10.3 | 
23 | C/C(Cl)=C/CCl | 16 | 
24 | Brc1cc(Oc2cc(Br)c(Br)c(Br)c2Br)c(Br)c(Br)c1Br | 5.37 | 
25 | NC(=O)c1ccc([N+](=O)[O-])cc1 | 0.26 | 
26 | CC(C)COC(=O)COc1cc(Cl)c(Cl)cc1Cl | 6.32 | 
27 | Nc1cnn([C@@H]2O[C@H](CO)[C@@H](O)[C@H]2O)c(=O)n1 | 4.82 | 
28 | Oc1ccc2c(c1)OCO2 | 0.0678 | 
29 | CN(C)c1ccc(C(=N)c2ccc(N(C)C)cc2)cc1 |  | 39.8 µM (active)
30 | CCCCCCCCC1CO1 (stereo not given) | -12.7 | 
31 | O=C1c2ccccc2C(=O)C1(O)O | 8.11 | 
32 | CCCCOC(=O)COc1ccc(Cl)cc1Cl | -1.9 | 
33 | S=C(NC1CCCCC1)NC1CCCCC1 | 9.72 | 
34 | c1ccc(CSCc2ccccc2)cc1 | -6.17 | 
35 | c1ccc2c(c1)ccc1ccccc12 | -10.2 | 
36 | Nc1cc([N+](=O)[O-])ccc1O | -5.06 | 
37 | c1c[nH]cn1 | -24.4 | 
38 | Cc1ccc2ccc3cccc4ccc1c2c34 | -13.6 | 
39 | O=C(O)c1ccc([N+](=O)[O-])cc1 | -2 | 
40 | C1CCCNCC1 | 2.89 | 
